Among the data in PubChem BioAssay AID504803 (The Scripps Research Institute Molecular Screening Center, 2011) are inhibition values, retold here.

Hit rate of the full screen: of about 340,000 compounds, about 1,700 (0.5%) were called active. This is one part of a sample in which actives are shown more often than they occur. Values without a mark were called inactive. Cut-off read from the data, not from the text of the source: active = inhibition above about 36%; inactive = the rest.

Sequence of Serine protease HTRA1 (Homo sapiens) (Q92743 whole entry, looked up): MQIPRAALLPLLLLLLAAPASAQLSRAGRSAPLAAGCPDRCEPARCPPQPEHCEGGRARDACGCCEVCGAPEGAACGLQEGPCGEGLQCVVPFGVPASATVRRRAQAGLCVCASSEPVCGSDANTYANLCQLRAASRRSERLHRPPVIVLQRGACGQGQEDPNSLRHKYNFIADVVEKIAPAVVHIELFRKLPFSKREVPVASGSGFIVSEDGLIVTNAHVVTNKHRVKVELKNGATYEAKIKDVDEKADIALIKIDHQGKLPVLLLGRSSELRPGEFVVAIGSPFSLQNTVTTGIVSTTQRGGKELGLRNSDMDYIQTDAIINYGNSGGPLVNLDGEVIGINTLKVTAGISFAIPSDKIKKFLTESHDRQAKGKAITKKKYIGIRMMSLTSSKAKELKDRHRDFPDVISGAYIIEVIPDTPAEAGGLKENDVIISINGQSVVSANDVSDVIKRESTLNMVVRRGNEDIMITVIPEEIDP

The test concerns the target Serine protease HTRA1 (Homo sapiens) (UniProt Q92743). Put plainly: inhibition of human HTRA1 peptidase – biochemical, fluorescence polarization, HTS, primary screen (AID 504803).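 Note: 0% = enzyme with DMSO and 100% = wells lacking enzyme.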 The conditions noted are these: recombinant HTRA1, FP-rhodamine activity-based probe, at 5.96 µM, active compounds read high.
`Oc1ccc(CNc2ccccc2O)cc1`: the inhibition is 52.1% (active).

Consider `CCC(CO)Oc1cc(NC(=O)c2ccc(Cl)cc2)c2ncn(C(C)C)c2c1` (centres undefined), for which the inhibition was 6.4%.

With `O=[N+]([O-])c1cc(Cl)cc(/C=N/NC(=S)Nc2cc(S(=O)(=O)N3CCOCC3)ccc2Cl)c1O`, the inhibition is 45.7% (active).

In the case of `COc1ccc(Cl)cc1S(=O)(=O)N1CCN(CC(=O)C(C)(C)C)CC1`, the inhibition is 4.3%.

As for `O=C(CN1CCN(Cc2ccccc2)CC1)NC(c1ccccc1)c1ccccc1`, the inhibition was -2.99%.

Turning to `CC(C)[C@H](NC(=O)c1ccccc1F)C(=O)Nc1cccc(S(=O)(=O)N2CCOCC2)c1`, the inhibition was 0.83%.

As to `CC(=O)Nc1ccc(S(=O)(=O)N2CCCC2C(=O)O)cc1` (centres undefined), the inhibition is 2%.

For the compound `CCCCN1C[C@H](c2ccc(Br)cc2)[C@@H](CC(=O)Nc2ccc(Br)cc2)C1=O`, the inhibition is -22.8%.

Regarding `CCCn1c(N)c(C(=O)CSc2nnc(Cc3cccs3)n2C2CC2)c(=O)[nH]c1=O`, the inhibition is 3%.

`C[C@H]1CN([C@@H](C)CO)C(=O)CCCn2cc(nn2)CO[C@@H]1CN(C)S(=O)(=O)c1cccs1`: the inhibition was 4.51%.

Regarding `Cc1cc(C(=O)N/N=C/c2ccc(O)c([N+](=O)[O-])c2)c(C)n1-c1ccc(F)cc1`, the inhibition is 45.1% (active).

Turning to `O=C(CSC1=Nc2ccccc2C2=NC(c3ccccc3)C(=O)N12)NCC1CCCO1` (centres undefined), the inhibition was 5.98%.

With `CC1CCN(C(=O)CSc2nnc(-c3ccco3)n2N)CC1`, the inhibition is 2.17%.

Take `CC(=N\NC(=O)c1cc(Br)ccc1O)/C(=N/O)C(=O)Nc1ccccc1`: the inhibition was 46.1% (active).

Consider `Oc1c(CN2CCCC2)cc(COCc2ccccc2)c2cccnc12`, for which the inhibition is 49.2% (active).

For `CCOC(=O)C[C@H]1c2ccc(C(F)(F)F)cc2S(=O)(=O)N1c1ccccc1`, the inhibition is -13.4%.

With `Cc1ccc(NC(=O)CCNC(=O)c2ccc([N+](=O)[O-])cc2)cc1S(=O)(=O)N1CCOCC1`, the inhibition is 3.34%.

For `COc1cnc(-c2ccccn2)nc1Oc1ccc(C(C)(C)C)cc1`, the inhibition was 56.8% (active).

Turning to `CCN(CC)CCN(C(=O)c1ccc2c(c1)CCCC2)c1nc2c(OC)cccc2s1`, the inhibition is -19.6%.

`C[C@@H]1CN([C@H](C)CO)C(=O)CCCn2nncc2CO[C@@H]1CN(C)C(=O)OCc1ccccc1`: the inhibition was -3.03%.

Turning to `COc1ccc(/C=C/C(=O)c2cc(Br)ccc(=O)c2O)cc1`, the inhibition is 61% (active).

`CCOC(=O)NNc1cc(C(F)(F)F)ccn1`: the inhibition is -0.2%.

On to `Nc1ccc(Nc2ccccc2)cc1`, for which the inhibition is 69% (active).

As for `CCN(CC)c1ccc(/C=N/Nc2nc(C)cc(C)n2)c(O)c1`, the inhibition was 63.8% (active).

In the case of `CCN(CC)C(=O)C1=C(C)N(Cc2ccc(C(C)(C)C)cc2)C(=O)C(CC(=O)NCc2cccc3ccccc23)C1` (centres undefined), the inhibition is -39.3%.

As to `Cc1ccc(/C=N/NC(=O)c2cc3ccccc3cc2O)o1`, the inhibition is 50.2% (active).

Turning to `Cc1c(CC(=O)N2CCN(C(=O)C3COc4ccccc4O3)CC2)c(=O)oc2c(O)c(O)ccc12` (centres undefined), the inhibition was 51.5% (active).

For the compound `Cc1ccc(-c2ccc(CN3C(C(C)C)C(=O)N(Cc4cn(CCC5OCCO5)nn4)CCS3(=O)=O)cc2)cc1` (centres undefined), the inhibition is -29.6%.

In the case of `O[C@H]1C[C@H](c2ccc(Cl)cc2)N(Cc2cccs2)C[C@@H]1n1cc(C2CC2)nn1`, the inhibition is -46%.

Take `CCC(Oc1ccccc1)C(=O)OCC(=O)Nc1c(C)nn(-c2ccccc2)c1C` (centres undefined): the inhibition was -6.47%.

On to `O=C(COC(=O)CCc1c[nH]c2ccccc12)Nc1cccc(Cl)c1`, for which the inhibition was -2.43%.

On to `NNc1cccc(C=Cc2ccccc2)cc1=O`, for which the inhibition was 61.4% (active).

For `COc1ccc(NC(=O)COC(=O)C2COc3ccccc3O2)cc1` (centres undefined), the inhibition was -2.75%.

On to `O=C(C1CCCO1)N1CCN(C(=O)C23CC4CC(CC(C4)C2)C3)CC1` (centres undefined), for which the inhibition was 9.09%.

`Cc1cc(Cl)ccc1C(=O)C1CCCN(C(=O)c2ccc3c(c2)OCO3)C1` (centres undefined): the inhibition is -4.58%.

For the compound `COCCNC(=O)/C(C#N)=C/c1cccc(OCc2ccccc2)c1`, the inhibition is -21.2%.

Take `CCOc1ccc(CCN2C(=O)c3cccnc3C2=O)cc1OCC`: the inhibition is -1.21%.

As for `Cc1ccc(C(=O)NC(C)C(c2cccs2)N2CCOCC2)cc1C` (centres undefined), the inhibition is 1.64%.

Turning to `CCN(CC)C(=O)C1=C(C)N(Cc2ccc(F)cc2)C(=O)C(CC(=O)NC2CCCC2)C1` (centres undefined), the inhibition was 1.89%.

Take `O=c1[nH]c(/C=C/c2cccc(Br)c2)nc2ccccc12`: the inhibition was -1.32%.

For the compound `O=C1NC(Cc2ccccc2)c2nc3ccc(Br)cc3c(=O)n2-c2cc3ccccc3cc21` (centres undefined), the inhibition was -54.3%.

As for `Nc1nonc1-n1nnc(C(=O)N/N=C/c2c[nH]c3ccccc23)c1-c1ccccc1`, the inhibition is -3.11%.

`CC(C)N=C1CCCC1C(=S)SSC(=S)C1CCCC1=NC(C)C` (centres undefined): the inhibition was 13.4%.

On to `Cc1cc(-c2csc(N)n2)c(C)n1Cc1ccccc1`, for which the inhibition is 37.6% (active).

For `CCc1nc2c(=O)[nH]cnc2o1`, the inhibition is 5.91%.

Regarding `Cc1ccc(-c2ccc(CN3C(C)C(=O)N(Cc4cn(CCC5OCCCO5)nn4)CCS3(=O)=O)cc2)cc1` (centres undefined), the inhibition was -6.77%.

As to `CCCc1c(C)nc2scc(-c3ccc(Cl)cc3)n2c1=O`, the inhibition is 0.07%.

As for `c1ccc(CNCc2ccc(CNCc3ccccc3)cc2)cc1`, the inhibition was 2.32%.

For `C[C@@H]1CN([C@@H](C)CO)S(=O)(=O)c2ccc(-c3ccc(C(=O)N(C)C)cc3)cc2O[C@@H]1CN(C)Cc1ccccc1C(=O)O`, the inhibition was -0.74%.

Consider `CCOc1ccc(CCNC(=O)COC(=O)c2ccc(C)c(S(=O)(=O)N3CCOCC3)c2)cc1OCC`, for which the inhibition was -2.04%.

Regarding `CC(=O)N1CCN(c2ccc(NCc3ccc(C(C)C)cc3)cc2)CC1`, the inhibition is 59.2% (active).

Take `Cc1cc2cc3n(c2nn1)N=C(Cl)CC3`: the inhibition is 3.25%.

Turning to `O=C(CSc1ccc(Cl)cc1)NC1CC1`, the inhibition is 1.09%.

`S=C(NCc1ccco1)NCc1ccccc1Cl`: the inhibition was -12.8%.

`CCCc1cc(-c2n[nH]c(=S)n2Cc2ccccc2)cs1`: the inhibition is -3.06%.

For the compound `O=C(NCc1ccccc1)C1CNCC(C(=O)NCc2ccccc2)C1` (centres undefined), the inhibition is 0.67%.

On to `C[C@@H]1CN([C@@H](C)CO)S(=O)(=O)c2ccc(C#Cc3cccc(F)c3)cc2O[C@H]1CN(C)S(=O)(=O)c1cn(C)cn1`, for which the inhibition is -25.7%.

Regarding `COc1cc(C)cc(CN2CCC(Cc3ccccc3)CC2)c1O`, the inhibition was 4.82%.

As for `CCOC(=O)c1c(NC(=O)COC(=O)c2ccc(S(=O)(=O)C(F)F)cc2)sc(C(=O)N(C)C)c1C`, the inhibition was -16.1%.

With `Cc1nc2ccccc2nc1CC(O)(c1ccccc1)c1ccccc1`, the inhibition was -14.1%.

Take `C[C@H]1CN([C@@H](C)CO)S(=O)(=O)c2ccc(-c3cccc(F)c3)cc2O[C@@H]1CN(C)C`: the inhibition was 0.65%.

On to `O=C(NCCN1CCOCC1)c1ccc2c(c1)N(Cc1cccc(Cl)c1)C(=O)c1ccccc1S2(=O)=O`, for which the inhibition is -8.45%.

With `Oc1ccc(N=Cc2sc3ccccc3c2Cl)cc1`, the inhibition was 65.8% (active).

With `COc1ccc(N)cc1NC(=O)CN1CCOCC1`, the inhibition is -3.64%.

Take `CC(C)(C)c1nnc(NC(=O)C2c3ccccc3Oc3ccccc32)s1`: the inhibition is -41.3%.

In the case of `O=C(Nc1sc2c(c1-c1nc3ccccc3[nH]1)CCCC2)C1CC1`, the inhibition is 3.75%.

For `Cc1cccc(N2CCN(C(=O)c3ccccc3NC(=O)C3CCCCC3C(=O)O)CC2)c1` (centres undefined), the inhibition is 2.87%.

As for `C[C@H](CO)N1C[C@H](C)[C@H](CN(C)C(=O)Nc2ccc3c(c2)OCO3)Oc2ncc(Br)cc2C1=O`, the inhibition is -0.29%.

In the case of `CCOC(=O)C1Nc2ccc(C(F)(F)F)cc2C2C=CCC12` (centres undefined), the inhibition was 41.7% (active).

Consider `CCOC(=O)Cc1ncccc1C(=O)Nc1ccc(OC(F)(F)F)cc1`, for which the inhibition was -0.74%.

On to `COc1cc(OC)c(C(=O)Nc2ccc(N(C)C)cc2)cc1OC`, for which the inhibition was 5.76%.

In the case of `C[C@@H]1CN([C@@H](C)CO)C(=O)c2cc(Br)cnc2O[C@@H]1CN(C)C(=O)C1CCCCC1`, the inhibition was 2.18%.

`COC(=O)c1ccccc1N=NNc1ccc([N+](=O)[O-])cc1`: the inhibition is 3.36%.

Turning to `Cc1ccc(CCNC(=O)CN2C(=O)CSc3ccc(S(=O)(=O)N4CCOCC4)cc32)cc1`, the inhibition was -3.89%.

Regarding `CC(C)CCC(=O)Nc1cc(S(=O)(=O)N2CCOCC2)ccc1N1CCCC1`, the inhibition was -0.61%.

For the compound `O=[N+]([O-])c1ccc(C(S(=O)(=O)Cc2ccccc2)S(=O)(=O)Cc2ccccc2)cc1`, the inhibition was -1.31%.

As for `COCOCCn1cc(CN2CCS(=O)(=O)N(Cc3ccc(-c4cccc(N(C)C)c4)cc3)C(CC(C)C)C2=O)nn1` (centres undefined), the inhibition is 1.08%.

For `C#Cc1cc(N2CCN(C(=O)c3ccoc3)CC2)n2nc(-c3cccc(Cl)c3)cc2n1`, the inhibition is -68.2%.

As to `CNC(=S)NNC(=O)c1cccn(Cc2ccccc2)c1=O`, the inhibition is 3.18%.

Take `C[C@H]1Cn2cnc(C(=O)N[C@H](C)c3ccccc3)c2C(=O)N1`: the inhibition is 6.34%.

Take `NC(=O)NC(=O)C(OC(=O)CCNS(=O)(=O)c1ccccc1)c1ccccc1` (centres undefined): the inhibition was 36.7% (active).

On to `COc1cc(O)c2c(=O)c3c(O)c(O)ccc3oc2c1OC`, for which the inhibition was 53.9% (active).

In the case of `COc1ccc(NS(=O)(=O)c2cc(NC(=O)COc3ccccc3F)ccc2OC)cc1`, the inhibition was -13.3%.

`Cc1ccn2c(-c3csc(Nc4ccc(C(=O)O)cc4)n3)c(C)nc2c1`: the inhibition is -2.27%.

As to `C[C@@H]1CCCCO[C@H](CN(C)Cc2ccccc2)[C@@H](C)CN([C@H](C)CO)C(=O)c2cc(NS(=O)(=O)c3ccc(Cl)cc3)ccc2O1`, the inhibition is -17.9%.

For the compound `N#CC1(Nc2ccc3c4c(cccc24)CC3)CCCCC1`, the inhibition was 33.2%.

Consider `Cc1ccc(/C=N/NC(=S)NC2CCCCC2)o1`, for which the inhibition is 5.44%.

For `COc1cccc(/C=N/Nc2ccc(S(=O)(=O)Nc3ccccc3C(=O)O)cc2[N+](=O)[O-])c1O`, the inhibition is 40.5% (active).

With `c1ccc(CSc2nnc(-c3ccco3)c(-c3ccco3)n2)cc1`, the inhibition is 42.8% (active).
